Data published in PubChem BioAssay (NCATS).
Records with an inconclusive call do not appear. Unmarked numbers belong to inactive results. Activity calls are given as the source filed them. Calls come from the whole dose curve; as a rule, active = well fitted curve in the direction sought with a large enough effect; inconclusive = small, poorly fitted or top-dose-only effect, or another doubt; inactive = no such curve, though single readings can be large; an effect the other way counts as inactive or inconclusive.

Experiment: Drug repurposing screens with cells derived from glioblastoma tumor samples (AID 1345199); note: % is set by controls: 0 for no effect and ±100 for the full control effect; nearly all actives have a fitted effect of over 40% in size
Conditions: GBM patient neurospheres viability, ATP luminescence, 48 h; at 45.9 µM (top of the series); tumour line B
Outline: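 Four patient lines of CD133+ GBM neurospheres were screened at several concentrations; hits were retested in those lines plus three slower-growing GBM lines, using 48-hour treatment and ATP-based viability.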

Structure (SMILES) | activity, negative = cell killing [%]
CCOC(=O)O[C@]1(C(=O)OCCl)CC[C@@H]2[C@H]3CCC4=CC(=O)C=C[C@]4(C)[C@@H]3[C@@H](O)C[C@@]21C | -4.15
CC1(C)O[C@H]2C[C@@H]3[C@H]4CCC5=CC(=O)C=C[C@]5(C)[C@@]4(F)[C@@H](O)C[C@]3(C)[C@]2(C(=O)CO)O1 | -4.78
NC[C@@H]1O[C@@H](O[C@H]2[C@@H](O)[C@H](O[C@@H]3[C@@H](O)[C@@H](N)C[C@H](N)[C@H]3O[C@H]3O[C@H](CN)[C@@H](O)[C@@H](O)[C@H]3N)O[C@H]2CO)[C@H](N)[C@@H](O)[C@@H]1O | 5.16
CN1[C@@H]2CCC[C@@H]1CC(NC(=O)c1nn(C)c3ccccc13)C2 (some centres not stated) | 0.357
C[N+]1(C)[C@@H]2CC(OC(=O)[C@H](CO)c3ccccc3)C[C@H]1[C@H]1O[C@@H]12 (some centres not stated) | -9.31

Same assay, conditions: GBM patient neurospheres viability, ATP luminescence, 48 h; at 45.9 µM (top of the series); tumour line D

Structure (SMILES) | activity, negative = cell killing [%]
CCOC(=O)O[C@]1(C(=O)OCCl)CC[C@@H]2[C@H]3CCC4=CC(=O)C=C[C@]4(C)[C@@H]3[C@@H](O)C[C@@]21C | 8.73
CC1(C)O[C@H]2C[C@@H]3[C@H]4CCC5=CC(=O)C=C[C@]5(C)[C@@]4(F)[C@@H](O)C[C@]3(C)[C@]2(C(=O)CO)O1 | 5.68
NC[C@@H]1O[C@@H](O[C@H]2[C@@H](O)[C@H](O[C@@H]3[C@@H](O)[C@@H](N)C[C@H](N)[C@H]3O[C@H]3O[C@H](CN)[C@@H](O)[C@@H](O)[C@H]3N)O[C@H]2CO)[C@H](N)[C@@H](O)[C@@H]1O | 4.28
CN1[C@@H]2CCC[C@@H]1CC(NC(=O)c1nn(C)c3ccccc13)C2 (some centres not stated) | 2.65
C[N+]1(C)[C@@H]2CC(OC(=O)[C@H](CO)c3ccccc3)C[C@H]1[C@H]1O[C@@H]12 (some centres not stated) | -20.1

Same assay, conditions: GBM patient neurospheres viability, ATP luminescence, 48 h; at 46 µM (top of the series); tumour line A

Structure (SMILES) | activity, negative = cell killing [%]
CCOC(=O)O[C@]1(C(=O)OCCl)CC[C@@H]2[C@H]3CCC4=CC(=O)C=C[C@]4(C)[C@@H]3[C@@H](O)C[C@@]21C | -8.19
CC1(C)O[C@H]2C[C@@H]3[C@H]4CCC5=CC(=O)C=C[C@]5(C)[C@@]4(F)[C@@H](O)C[C@]3(C)[C@]2(C(=O)CO)O1 | -11.2
NC[C@@H]1O[C@@H](O[C@H]2[C@@H](O)[C@H](O[C@@H]3[C@@H](O)[C@@H](N)C[C@H](N)[C@H]3O[C@H]3O[C@H](CN)[C@@H](O)[C@@H](O)[C@H]3N)O[C@H]2CO)[C@H](N)[C@@H](O)[C@@H]1O | -29.1
C[N+]1(C)[C@@H]2CC(OC(=O)[C@H](CO)c3ccccc3)C[C@H]1[C@H]1O[C@@H]12 (some centres not stated) | -28.4

Same assay, conditions: GBM patient neurospheres viability, ATP luminescence, 48 h; at 46.1 µM (top of the series); tumour line C

Structure (SMILES) | activity, negative = cell killing [%]
CCOC(=O)O[C@]1(C(=O)OCCl)CC[C@@H]2[C@H]3CCC4=CC(=O)C=C[C@]4(C)[C@@H]3[C@@H](O)C[C@@]21C | 1.62
CC1(C)O[C@H]2C[C@@H]3[C@H]4CCC5=CC(=O)C=C[C@]5(C)[C@@]4(F)[C@@H](O)C[C@]3(C)[C@]2(C(=O)CO)O1 | 3.17
NC[C@@H]1O[C@@H](O[C@H]2[C@@H](O)[C@H](O[C@@H]3[C@@H](O)[C@@H](N)C[C@H](N)[C@H]3O[C@H]3O[C@H](CN)[C@@H](O)[C@@H](O)[C@H]3N)O[C@H]2CO)[C@H](N)[C@@H](O)[C@@H]1O | 9.32
CN1[C@@H]2CCC[C@@H]1CC(NC(=O)c1nn(C)c3ccccc13)C2 (some centres not stated) | -11.6
C[N+]1(C)[C@@H]2CC(OC(=O)[C@H](CO)c3ccccc3)C[C@H]1[C@H]1O[C@@H]12 (some centres not stated) | -22.8

Experiment: qHTS assay to identify inhibitors of the type 1 interferon - major histocompatibility complex class I in skeletal muscle: Counter screen cell viability and HiBit confirmation (AID 1347412); note: potency is the fitted concentration of half-maximal effect; nearly all actives have a fitted effect of over 60% in size
Conditions: iHSKM muscle cells + IFN-b, HiBiT or CellTiter-Glo, 24 h; HiBiT
Outline: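 After 24 h with human IFN-beta (4 ng/ml) and compound titrations (top 46 uM final, 1:3, 12 points), HLA-B HiBit myoblasts were lysed for either Nano-Glo HiBiT luminescence or CellTiter Glo viability on paired plates.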

Structure (SMILES) | Potency
COc1cc(Nc2ncc(F)c(Nc3ccc4c(n3)NC(=O)C(C)(C)O4)n2)cc(OC)c1OC | 1.25 µM (active)
CC(=O)Nc1ccc([C@H](C)C(=O)Nc2ncc(C(C)C)s2)cc1 | 2.49 µM (active)
O=C1C(Cl)=C(NCCN2CCOCC2)C(=O)c2ncccc21 | 5.57 µM (active)
O=C(O)c1ccccc1C(=O)Nc1ccc(-c2ccccc2)cc1 | 14 µM (active)
NS(=O)(=O)c1cccc2c1C(=O)c1cccc(O)c1C2=O | 0.557 µM (active)
c1ccc2c(-c3cnn4cc(-c5ccc(N6CCNCC6)cc5)cnc34)ccnc2c1 | 7.87 µM (active)
COCCOc1nc(-c2ccc(Cl)c(Cl)c2)n(-c2ccc(NC(=O)CCl)cc2)n1 | 3.52 µM (active)
COc1ccc(-c2nc(N3CCOCC3)c3sc(CN(C)c4ncc(C(=O)NO)cn4)cc3n2)cn1 | 0.0279 µM (active)
O=C1c2ccccc2-[n+]2ccc3c([nH]c4ccccc43)c21 | 1.57 µM (active)
CC1(C)CCC2=C(O1)c1ccccc1C(=O)C2=O | 22.2 µM (active)
CC(C)n1nc(-c2ccc3oc(N)nc3c2)c2c(N)ncnc21 | 0.0991 µM (active)
NS(=O)(=O)c1ccc(NC2=CC(=O)c3ccccc3C2=O)cc1 | 3.52 µM (active)
COc1cc(N2CCC(N3CCN(C)CC3)CC2)ccc1Nc1ncc(Cl)c(Nc2ccccc2S(=O)(=O)C(C)C)n1 | 17.6 µM (active)
